Experimental data from PMC5540273 (PLoS ONE, 2017).

Test system: PDPK1
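Also: kd values determined as follow-up on hits from a single-replicate KINOMEscan panel screen.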

Compound | Kd
CCCc1ccc(S(=O)(=O)NC2CCN(c3ccnc(Nc4ccc(F)cc4)n3)C2)cc1 (stereo not drawn) [GSK1379715] | > 10 µM
CCn1c(-c2ccccn2)nc2cnccc21 [SB-736398] | > 10 µM
Fc1cc(Cl)ccc1Nc1ccnc2cc(-c3ccc(CN4CCCCC4)o3)ccc12 [GW560116] | > 10 µM
